A short description of assay [1]: qHTS Assay for Identifying Gametocytocidal Compounds (AID 743244; active = well fitted curve in the direction sought with a large enough effect; an effect the other way counts as inactive or inconclusive; note: potency is the fitted concentration of half-maximal effect;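 for max response: % is set by controls: 0 for no effect and ±100 for the full control effect; actives lower the fluorescent signal which means gametocytes are killed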). The settings on record: P. falciparum 3D7 stage III-V gametocytes, alamarBlue, 72 h; max response: stronger effect = lower value. In a few lines: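 In this qHTS viability screen, late-stage 3D7 gametocytes are incubated with compound for 72 h, then with alamarBlue for 24 h; reduced resorufin fluorescence marks killing.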
On the technique in general: Quantitative high-throughput screening tests each substance at several concentrations.

Assay [2] can be described thus: qHTS profiling of the MIPE4 collection as inhibitors of Plasmodium falciparum (3D7) proliferation (AID 743344).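 Note: scaled between DMSO vehicle wells and 0.29 µM artemisinin as full inhibition.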 Conditions: P. falciparum 3D7 in erythrocytes, SYBR Green DNA fluorescence, 72 h; at 28.5 µM (top of the series) unless noted. In a few lines:
(§1)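 Parasite DNA was quantified by SYBR Green I fluorescence (ex 485, em 535 nm) after overnight lysis in saponin/Triton buffer at room temperature. Cultures at 0.3% parasitemia and 2.5% hematocrit were first exposed to compound for 72 h at 37 C; signals were normalised to artemisinin (0.29 uM) and vehicle wells.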

Assay [3] in a line: qHTS assay for cell viability of HEK293 cells (AID 743288; active = well fitted curve in the direction sought with a large enough effect; an effect the other way counts as inactive or inconclusive; note: % is set by controls: 0 for no effect and ±100 for the full control effect; nearly all actives have a fitted effect of over 50% in size). Conditions: ATP luminescence (CellTiter-Glo), 18 h, stronger effect = lower value. In a few lines: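 Steps: plate 2,000 parental HEK293 cells per well; incubate ≥5 h, 37 C; add compounds in DMSO; incubate 18 h, 37 C; add CellTiter-Glo; wait 30 min at room temperature; read luminescence.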
Assay [4] in a line: qHTS assay for cell viability of the p53RE-bla HCT-116 cell line (AID 743292; active = well fitted curve in the direction sought with a large enough effect; an effect the other way counts as inactive or inconclusive; note: % is set by controls: 0 for no effect and ±100 for the full control effect; nearly all actives have a fitted effect of over 55% in size). The method in brief: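 Compound-exposed HCT-116 (p53RE-bla) cells, 4,000 per well, were kept 16 h at 37 C following a 5 h preincubation. Cell number was estimated from total ATP by CellTiter-Glo luminescence read after 30 min at room temperature.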
Assay [5] in a line: qHTS profiling for inhibitors of Plasmodium falciparum (3D7) proliferation (AID 743322).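 Note: infected erythrocytes exposed to compound for 72 h before lysis; 100% = DMSO vehicle wells and 0% = 0.29 µM artemisinin.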 Conditions: P. falciparum 3D7 proliferation; at 28.7 µM (top of the series). The method in brief: as §1
Assay [6] is described as follows: qHTS profiling for inhibitors of Plasmodium falciparum (DD2) proliferation (AID 743323). The settings on record: lower = more inhibition; at 28.7 µM (top of the series). The method in brief: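 Parasite DNA quantified by SYBR Green fluorescence (ex 485, em 535 nm) after saponin/Triton lysis and overnight dark incubation. Cultures: 0.3% parasitemia, 2.5% hematocrit, 72 h, 37 C; data scaled between DMSO and 0.29 uM artemisinin.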

Assay [7] can be described thus: qHTS profiling for inhibitors of Plasmodium falciparum (HB3) proliferation (AID 743324; active = well fitted curve in the direction sought with a large enough effect; an effect the other way counts as inactive or inconclusive;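 note: 100% = DMSO vehicle wells and 0% = artemisinin-treated control wells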). The settings on record: Plasmodium falciparum HB3 blood-stage proliferation; at 28.7 µM (top of the series). The method in brief:
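SYBR Green fluorescence (485 ex/535 em) of lysed cultures, incubated overnight at room temperature in the dark, quantifies parasite DNA. Infected erythrocytes at 0.3% parasitemia and 2.5% hematocrit were exposed 72 h; values normalized to DMSO and 0.29 uM artemisinin controls.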

The results in this text go back to PubChem BioAssay (NCATS).

Inconclusive results are not listed. Active and inactive are the calls of the source. Unless noted, the rule behind the calls is not given here. Starred links: 1 amine or outer side, 2 acyl side, 3 side chain; linkers in the order of their positions; H or OH if unused. Positions of bridges follow the written chain, without caps; N, C: chain ends. Non-standard residues stand in square brackets, D forms with d. Residues, ends and D or L forms follow the SMILES beside them. Chains are numbered I, II in the order given. Actinocin(9to1) = Cc1c2oc3c(C)ccc(C(=O)[*:1])c3nc-2c(C(=O)[*:2])c(N)c1=O; NMeV = CN[CH](C(=O)O)C(C)C; Sar = CNCC(=O)O

Consider `CCCCCCCN(CC)CCCC(O)c1ccc(NS(C)(=O)=O)cc1` (stereo not given), for which the max response in assay [1] was -2.04% (inactive). This compound displayed a parasite growth, % of DMSO control in assay [2] of 58.8%.

In the case of `CCS(=O)(=O)Nc1ccc2[nH]c(O)c(C(=Nc3ccc(CN4CCCCC4)cc3)c3ccccc3)c2c1`, the parasite growth, % of DMSO control in assay [2] amounted to 6.54%.

Take `C[C@]12CC[C@@H]3c4ccc(O)cc4CC[C@H]3[C@H]1CC[C@H]2O`: the max response in assay [3] was -7.02% (inactive). In assay [4], the result was inactive. Further, the parasite growth, % of DMSO control in assay [2] came to 65.8%.

Turning to `C[C@@H](Oc1ccc2[nH]nc(C=Cc3cnn(CCO)c3)c2c1)c1c(Cl)cncc1Cl`, the parasite growth, % of DMSO control in assay [2] came out at 5.43%.

For the compound `NC(=O)c1ncn([C@@H]2O[C@H](CO)[C@@H](O)[C@@H]2O)c1N`, the remaining parasite growth % (stronger effect = lower value) in assay [5] came to 94.2%. The activity, percent of control in assay [6] is 92.4%. Further, the remaining proliferation (% of control), lower = more inhibition in assay [7] amounted to 92.9%. Also, the parasite growth, % of DMSO control in assay [2] stood at 96.5%.

For the compound `COc1cc(C=CC(=O)CC(=O)C=Cc2ccc(O)c(OC)c2)ccc1O`, the remaining parasite growth % (stronger effect = lower value) in assay [5] was -1.44%. Besides, the activity, percent of control in assay [6] is -0.402%. The remaining proliferation (% of control), lower = more inhibition in assay [7] worked out at 0.164%. In assay [2], the parasite growth, % of DMSO control was determined as 4.86% [at 57.5 µM].

Regarding `COc1cc2c(cc1OC)[C@@H]1C(=O)c3ccc4c(c3O[C@@H]1CO2)C=CC(C)(C)O4`, the max response in assay [1] is -5.53% (inactive). Moreover, the remaining parasite growth % (stronger effect = lower value) in assay [5] turned out to be 39.1%. For the same compound, the activity, percent of control in assay [6] was 44.5%. Moreover, the remaining proliferation (% of control), lower = more inhibition in assay [7] was found to be 17.6%. In addition, the parasite growth, % of DMSO control in assay [2] turned out to be 45.9%.

With `COC(=O)C1C2CC3c4[nH]c5cc(OC)ccc5c4CCN3CC2CC(OC(=O)c2cc(OC)c(OC)c(OC)c2)C1OC` (stereo not given), the Potency in assay [1] is 42.9 µM (active). Further, in assay [5], the remaining parasite growth % (stronger effect = lower value) was 1.2%. In assay [6], the activity, percent of control was determined as 9.89%. The remaining proliferation (% of control), lower = more inhibition in assay [7] worked out at 2.79%. The compound further returned a parasite growth, % of DMSO control in assay [2] of 10.2%.

Take `Cc1ccccc1C(=O)Nc1ccc(C(=O)N2CCCC(O)c3cc(Cl)ccc32)c(C)c1` (stereo not given): the max response in assay [1] was 1.39% (inactive). The same compound came in with a parasite growth, % of DMSO control in assay [2] of 22.8%.

Turning to `Nc1ccn(C[C@@H](CO)OCP(=O)(O)O)c(=O)n1`, in assay [1], the max response is 0.0749% (inactive).

With `CCOc1cc2ncc(C#N)c(Nc3ccc(OCc4ccccn4)c(Cl)c3)c2cc1NC(=O)C=CCN(C)C`, the parasite growth, % of DMSO control in assay [2] worked out at 7.93%.

On to `N#Cc1ccc(COC[C@H]2O[C@@H](n3c(NCc4ccc(Cl)c(Cl)c4)nc4c(N)ncnc43)[C@@H](O)[C@@H]2O)cc1`, for which the max response in assay [1] is -16.6% (inactive). For the same compound, in assay [5], the remaining parasite growth % (stronger effect = lower value) was 37.7%. The activity, percent of control in assay [6] stood at 23.4%. For the same compound, in assay [7], the remaining proliferation (% of control), lower = more inhibition is 21.1%. This compound also displayed a parasite growth, % of DMSO control in assay [2] of 20.4%.

`O=C1c2cccc(O)c2C(=O)c2c(O)cc(CO)cc21`: the max response in assay [3] is -3.37% (inactive). Moreover, in assay [4], the outcome was inactive.

With `O=C(C[C@@H]1CC=CCCC(=O)O[C@H](c2ccccc2)CNC1=O)NCc1ccc(Cl)cc1`, in assay [5], the remaining parasite growth % (stronger effect = lower value) came out at 94.2%. The activity, percent of control in assay [6] came out at 102%. Besides, the remaining proliferation (% of control), lower = more inhibition in assay [7] was determined as 71.1%.

For `Nc1ncn([C@@H]2O[C@H](CO)[C@@H](O)[C@@H]2O)c(=O)n1`, the remaining parasite growth % (stronger effect = lower value) in assay [5] stood at 96.3%. Besides, the activity, percent of control in assay [6] stood at 90.8%. The remaining proliferation (% of control), lower = more inhibition in assay [7] turned out to be 89.3%. In assay [2], the parasite growth, % of DMSO control is 100%.

`Cc1c2oc3c(C)ccc(C(=O)NC4C(=O)NC(C(C)C)C(=O)N5CCCC5C(=O)N(C)CC(=O)N(C)C(C(C)C)C(=O)OC4C)c3nc-2c(C(=O)NC2C(=O)NC(C(C)C)C(=O)N3CCCC3C(=O)N(C)CC(=O)N(C)C(C(C)C)C(=O)OC2C)c(N)c1=O` (stereo not given) (I: TVP[Sar][NMeV] / II: TVP[Sar][NMeV]; ester I:1-I:C, II:1-II:C; linker I:N-II:N via Actinocin(9to1); configuration not given here): the remaining parasite growth % (stronger effect = lower value) in assay [5] was -4%. Moreover, in assay [6], the activity, percent of control was -2.06%. Besides, the remaining proliferation (% of control), lower = more inhibition in assay [7] was -1.93%. The compound also came in with a parasite growth, % of DMSO control in assay [2] of 3.86%.

For `CC(C=CC1=C(C)CCCC1(C)C)=CC=CC(C)=CC(=O)Nc1ccc(O)cc1`, the call in assay [4] was inactive.

On to `C#CCC(Cc1cnc2nc(N)nc(N)c2n1)c1ccc(C(=O)N[C@@H](CCC(=O)O)C(=O)O)cc1` (stereo not given in full), for which the max response in assay [1] was 4% (inactive). In assay [2], this compound had a parasite growth, % of DMSO control of 21.7%.
